Experiments:
Experiment in all cases: growth AUC relative to DMSO control (median of replicates) (fraction); higher = more growth (less inhibition), active = hit call of the paper
Conditions in all cases: 20 µM; 24 h;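 active = AUC reduced over 20% with Padj below 0.05 in at least 2 of 3 replicates; inactive = otherwise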
[1] = test system: Coprococcus comes
In short: (§1)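 Each value is the median of three biological replicates, grown on separate days, of a gut bacterial monoculture incubated anaerobically at 37 °C in mGAM with 20 µM compound (1% DMSO). Cultures started at OD600 0.05 and were read at OD600 hourly for 24 h, with the minimum OD set to 0. Area under the growth curve was normalised to the plate median of solvent-only wells, or to row and column medians on the industrial chemical plate.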

[2] = test system: Escherichia coli ED1a
In short: as §1

[3] = test system: Escherichia coli IAI1
In short: as §1

[4] = test system: Eubacterium rectale
In short: as §1

[5] = test system: Fusobacterium nucleatum subsp. animalis
In short: as §1

[6] = test system: Lactobacillus gasseri
In short: as §1

[7] = test system: Lactobacillus paracasei
In short: as §1

[8] = test system: Odoribacter splanchnicus
In short: as §1

[9] = test system: Parabacteroides distasonis
In short: as §1

[10] = test system: Parabacteroides merdae
In short: as §1

[11] = test system: Roseburia intestinalis
In short: as §1

[12] = test system: Streptococcus salivarius
In short: as §1

Measured: growth AUC

COc1nc(N)nc(C(F)(F)F)n1
inactive: [1] 1.05 | [2] 0.998 | [3] 1 | [4] 0.958 | [5] 1.04 | [6] 1.08 | [7] 0.964 | [8] 1.01 | [9] 1.03 | [10] 1.02 | [11] 1.05 | [12] 1

N[C@@H](Cc1cc(I)c(Oc2cc(I)c(O)c(I)c2)c(I)c1)C(=O)O
inactive: [1] 0.906 | [2] 0.959 | [3] 0.941 | [4] 1.04 | [5] 0.838 | [6] 0.87 | [7] 0.886 | [8] 0.957 | [9] 0.921 | [10] 0.949 | [11] 0.798 | [12] 0.923

COC(=O)c1ccc(C(F)(F)F)nc1S(=O)(=O)[N-]C(=O)Nc1nc(OC)cc(OC)n1.[Na+]
inactive: [1] 0.979 | [2] 0.983 | [3] 0.966 | [4] 0.961 | [5] 0.965 | [6] 0.986 | [7] 0.921 | [8] 1.07 | [9] 1 | [10] 0.974 | [11] 0.941 | [12] 1.02

CCCCOCCOC(=O)COc1ccc(Cl)cc1Cl
inactive: [1] 0.982 | [2] 0.983 | [3] 0.983 | [4] 1.1 | [5] 0.92 | [6] 0.88 | [7] 0.962 | [8] 0.97 | [10] 0.954 | [11] 0.941 | [12] 0.948
active: [9] 0.721

CCS(=O)(=O)c1nnc(N(C)C(=O)NC)s1
inactive: [1] 0.938 | [2] 0.984 | [3] 0.99 | [4] 0.976 | [5] 1.01 | [6] 1.04 | [7] 0.851 | [8] 0.992 | [9] 1.06 | [10] 1.01 | [11] 1 | [12] 0.99

O=C(O)c1ccc(Cl)cc1Cl
inactive: [1] 1 | [2] 0.986 | [3] 0.993 | [4] 0.957 | [5] 0.891 | [6] 0.991 | [7] 0.994 | [8] 1.01 | [9] 0.984 | [10] 0.989 | [11] 0.997 | [12] 1

Cc1ccc(Cl)cc1
inactive: [1] 1 | [2] 1.01 | [3] 1.05 | [4] 0.962 | [5] 1.1 | [6] 1.06 | [7] 0.997 | [8] 0.964 | [9] 0.984 | [10] 0.99 | [11] 1 | [12] 1.02

CNC(=O)/C(=N/OC)c1ccccc1CO/N=C(C)/C(=N/OC)C(/C)=N/OC
inactive: [1] 1.01 | [2] 1.01 | [3] 1.05 | [4] 0.928 | [5] 0.91 | [6] 1.16 | [7] 0.998 | [8] 0.989 | [9] 0.997 | [10] 0.976 | [11] 1.01 | [12] 1.01

CCN(CC)c1nc(C)cc(=O)[nH]1
inactive: [1] 1.04 | [2] 0.995 | [3] 0.998 | [4] 0.907 | [5] 1.06 | [6] 0.998 | [7] 0.989 | [8] 1.03 | [9] 1 | [10] 1 | [11] 1.01 | [12] 1.04

Cc1nn(C)c(F)c1C(=O)Nc1ccccc1C(C)CC(C)C (stereo unspecified)
inactive: [1] 0.985 | [2] 1.02 | [3] 1.01 | [4] 0.932 | [5] 0.977 | [6] 1.03 | [7] 0.97 | [8] 0.899 | [9] 0.96 | [10] 0.946 | [11] 0.963 | [12] 1.02

CC(C)(C)[C@@H](O)[C@@H](Cc1ccc(Cl)cc1)n1cncn1 (mixture of isomers)
inactive: [1] 0.994 | [2] 1 | [3] 0.986 | [4] 1.02 | [5] 0.975 | [6] 0.913 | [7] 0.954 | [8] 1.13 | [9] 0.983 | [10] 0.911 | [11] 0.963 | [12] 0.95

CCCCCCCCCC[N+](C)(C)Cc1ccccc1.[Cl-]
inactive: [1] 0.9 | [2] 1 | [3] 0.969 | [4] 0.91 | [5] 1.02 | [6] 0.712 | [7] 1.06 | [8] 0.926 | [9] 0.847 | [10] 0.91 | [11] 0.885 | [12] 0.926

Br[C@@H]1CC[C@H](Br)[C@H](Br)CC[C@@H](Br)[C@@H](Br)CC[C@H]1Br
inactive: [1] 1.05 | [2] 0.985 | [3] 1 | [5] 0.974 | [6] 0.789 | [7] 0.976 | [8] 1.08 | [11] 0.962 | [12] 0.868
active: [4] 0.773 | [9] 0.232 | [10] 0.351
